PubChem BioAssay (EPA / NIEHS)
Calls of active or inactive are those of the source. Rule for the calls: active = hit-call score of the fitted dose curve at least 0.9, where 1 is the maximum; inactive = score below 0.9.

What follows are compounds tested against Hepatocyte nuclear factor 6 (Homo sapiens) (UniProt Q9UBC0) (assay: ATG_HNF6_CIS: Attagene CIS-FACTORIAL HepG2 Assay for human Hepatocyte Nuclear Factor 6 (HNF6) (AID 2282952)). Settings: HepG2 Attagene cis-factorial HNF6 reporter transcription; actives raise or lower the signal.
Chain of Hepatocyte nuclear factor 6 (Homo sapiens) (Q9UBC0 whole entry, looked up): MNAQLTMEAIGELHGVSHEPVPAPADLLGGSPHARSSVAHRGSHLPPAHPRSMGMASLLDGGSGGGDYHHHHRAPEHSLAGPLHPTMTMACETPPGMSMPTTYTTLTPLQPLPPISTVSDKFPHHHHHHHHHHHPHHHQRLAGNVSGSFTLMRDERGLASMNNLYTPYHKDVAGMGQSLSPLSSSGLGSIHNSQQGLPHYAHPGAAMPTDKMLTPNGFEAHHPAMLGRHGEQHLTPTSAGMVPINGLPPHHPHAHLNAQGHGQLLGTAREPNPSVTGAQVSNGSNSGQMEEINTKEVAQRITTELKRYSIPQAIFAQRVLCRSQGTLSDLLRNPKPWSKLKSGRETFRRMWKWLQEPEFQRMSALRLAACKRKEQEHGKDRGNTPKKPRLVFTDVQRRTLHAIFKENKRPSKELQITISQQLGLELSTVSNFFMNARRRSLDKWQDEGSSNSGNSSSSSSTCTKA
Protocol: ATG_CIS is a cell-based, multiplexed-readout assay that uses HepG2, a human liver cell line, with measurements taken at 24 hours after chemical dosing in a 24-well plate.ATG_HNF6_CIS is one of 52 assay component(s) measured or calculated from the ATG_CIS assay. It is designed to make measurements of mRNA induction, a form of inducible reporter, as detected with fluorescence intensity signals by Reverse transcription polymerase chain reaction (RT-PCR) and Capillary electrophoresis technology.Data from the assay component ATG_HNF6_CIS was analyzed into 1 assay endpoint. This assay endpoint, ATG_HNF6_CIS, was analyzed with bidirectional fitting relative to DMSO as the negative control and baseline of activity. Using a type of inducible reporter, measures of mRNA for gain or loss-of-signal activity can be used to understand the reporter gene at the transcription factor-level as they relate to the gene ONECUT1. Furthermore, this assay endpoint can be referred to as a primary readout, because this assay has produced multiple assay endpoints where this one serves a reporter gene function. To generalize the intended target to other relatable targets, this assay endpoint is annotated to the dna binding intended target family, where the subfamily is homeobox protein.
Human liver HepG2 cells are transiently transfected with multiple reporter transcription units (MRTUs) in 6-well plates using FuGene 6 reagent (Roche; 3 ml FuGene/1 mg DNA). The MRTU constructs are regulated by a cis-regulating element (promoter). […] A major difference between the CIS and TRANS system is that in CIS activities of endogenous TFs are measured, whereas the TRANS assay evaluates changes in activities of exogenous, chimeric NR-Gal4 proteins. […] At the end of 24 hour incubation, total RNA was isolated using TriZol reagent (Invitrogen). The isolated RNA is then reverse-transcribed using oligo(dT) primer and Mo-MLV reverse transcriptase (Invitrogen) with DNAse I (Ambion) treatment for 30 min. The one-tenth of the produced cDNA was amplified by PCR using Taq DNA polymerase (Invitrogen) and two reporter sequence-specific primers. The PCR products were fluorescently labeled by primer extension with 6-arboxyfluorescein (6-FAM) 5'-labeled reporter sequence-specific primer (2 min at 95 C, 20 s at 68 C and 10 min at 72 C) and these products were digested with 5U of HpaI (New England Biolabs) for 2h at 37 C. The fragments were purified using Qiaquick PCR columns (Qiagen), analyzed on an ABI 3130xL genetic analyzer (Applied Biosystems) with peak positions identified by using a set of X-rhodamine (ROX)-labeled MapMarker1000 molecular weight standards (BioVentures). The raw capillary electrophoresis data was processed using Attagraph software (Attagene).

| SMILES | outcome | AC50 |
| --- | --- | --- |
| Cl[C@H]1OCCO[C@@H]1Cl | inactive |  |
| CCOP(=S)(OCC)Oc1ccc(Cl)cc1Cl | inactive |  |
| Cc1ccc(CCl)cc1 | inactive |  |
| COc1ccc([N+](=O)[O-])cc1O | inactive |  |
| CC(C)(C1CCC(O)CC1)C1CCC(O)CC1 (stereo not given) | inactive |  |
| Cc1cc(C(F)(C(F)(F)F)C(F)(F)F)ccc1NC(=O)c1cccc(I)c1C(=O)NC(C)(C)CS(C)(=O)=O | inactive |  |
| COP(=S)(OC)Oc1cc(Cl)c(I)cc1Cl |  | 27.2 µM (active) |
| CCOP(=S)(OCC)SCS(=O)(=O)C(C)(C)C | inactive |  |
| CCCCCCCCBr | inactive |  |
| C=C(C)[C@@H]1CC=C(C=O)CC1 | inactive |  |
| CC(C)(C)c1ccccc1O |  | 147 µM (active) |
| C=CC(=O)OCC(COC(=O)C=C)(COC(=O)C=C)COC(=O)C=C | inactive |  |
| CN(C)CCN(C)C | inactive |  |
| CCOC(=O)c1ccccc1S(=O)(=O)NC(=O)Nc1nc(Cl)cc(OC)n1 | inactive |  |
| O=NN1CCCCCCC1 | inactive |  |
| COc1nn(C(=O)NS(=O)(=O)c2ccccc2OC(F)(F)F)c(=O)n1C | inactive |  |
| O=C(O)COc1cc(Cl)c(Cl)cc1Cl | inactive |  |
| N#CCC#N | inactive |  |
| OCCCCO | inactive |  |
| O=NN1CCCCCC1 | inactive |  |

| SMILES | outcome | AC50 |
| --- | --- | --- |
| C[C@H]1C(=O)O[C@@H]2CCN3CC=C(COC(=O)[C@](C)(O)[C@]1(C)O)[C@H]23 | inactive |  |
| COc1ccc(N)cc1 | inactive |  |
| Clc1cc(C(Cl)(Cl)Cl)cnc1Cl | inactive |  |
| CC(=O)CN(CC(C)=O)N=O | inactive |  |
| c1ccc2sc(SNC3CCCCC3)nc2c1 | inactive |  |
| O=C1c2ccccc2C(=O)C1C(=O)C(c1ccccc1)c1ccc(Cl)cc1 (stereo not given) |  | 61.5 µM (active) |
| CC(C)(C)c1ccc(CCOc2ncnc3ccccc23)cc1 | inactive |  |
| CCCCCCCCCCCCCCC(Br)C(=O)O (stereo not given) |  | 187 µM (active) |
| Nc1cccnc1 | inactive |  |
| Cc1ccc2nc3sc(=O)sc3nc2c1 | inactive |  |
| CCOP(=O)(OCC)SCCSCC | inactive |  |
| C=CC(=O)NC(C)(C)CC(C)=O | inactive |  |
| O=c1oc2ccccc2c(O)c1C(CC(O)c1ccc(-c2ccc(Br)cc2)cc1)c1ccccc1 (stereo not given) | inactive |  |
| CCC[CH2][Sn]([Cl])([Cl])[CH2]CCC | inactive |  |
| O=c1nc(O)n(Cl)c(=O)n1Cl | inactive |  |
| N#Cc1ccccc1N | inactive |  |
| ClCCCCl | inactive |  |
| Cc1cc(-c2cc(C)c(N)c(C)c2)cc(C)c1N | inactive |  |
| O=[N+]([O-])c1ccc(Cl)c([N+](=O)[O-])c1 | inactive |  |
| CCOC(=O)C(SP(=S)(OC)OC)c1ccccc1 (stereo not given) | inactive |  |
